Measurements taken from PubChem BioAssay (NCI).
About 83,000 compounds went through this panel and 20% of them were active in at least one assay; those are over-represented in the sample as a whole.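 Activity criterion: percent growth below 10, measured after cells in 96-well plates were exposed to a single compound concentration for 48 hours.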 Calls of active or inactive are those of the source.

How the values were obtained:
Experiment in all cases: NCI-60 one-dose screen, 48 h (100 = growth as untreated, 0 = no growth, -100 = all killed)
Settings in all cases: 10 µM
[1] = test system: EKVX NSCLC
[2] = test system: SN12C renal
[3] = test system: UO-31 renal
[4] = test system: TK-10 renal
[5] = test system: ACHN renal
[6] = test system: CAKI-1 renal
[7] = test system: A498 renal
[8] = test system: CCRF-CEM leukemia
[9] = test system: MOLT-4 leukemia
[10] = test system: SR leukemia

Measured: growth

COc1ccc(NC(=O)Cc2nc3nc4sc(C)c(C)c4c(=O)n3[nH]2)cc1
inactive: [1] 93.1% | [2] 106% | [3] 83.1% | [4] 115% | [5] 107% | [6] 98% | [7] 122% | [8] 90.4% | [9] 99.4% | [10] 99.1%

Cc1cccc(Cl)c1NC(=O)c1ccc2nc(NC(=O)NC3CCN(C)CC3)sc2c1
inactive: [1] 90.9% | [2] 73.8% | [3] 84.1% | [4] 83.8% | [5] 102% | [6] 100% | [7] 104% | [8] 83% | [9] 77.9% | [10] 86.7%

CCc1ccc2c(c1)N(CCO)C1=C(C(=O)OC1)C2c1ccccc1 (stereo not given)
inactive: [1] 104% | [2] 105% | [3] 88.9% | [4] 91.8% | [5] 88.6% | [6] 101% | [7] 73.4% | [8] 91.9% | [9] 83% | [10] 63.6%

CC(=O)/C(=C/c1ccccc1)C(=O)CC(C)C
inactive: [1] 99.6% | [2] 108% | [3] 83.1% | [4] 84.2% | [5] 84.7% | [6] 100% | [7] 96.1% | [9] 34.1%
active: [8] 9% | [10] 1.48%

N#Cc1c(C#N)c(SSc2c(C#N)c(C#N)c(N)n2-c2ccccc2)n(-c2ccccc2)c1N
inactive: [1] 107% | [2] 99.3% | [3] 81.2% | [4] 107% | [5] 101% | [6] 118% | [7] 92.1% | [8] 126% | [9] 106% | [10] 106%

CCCCCCCCCCCCCCCCCCOCC(COCCOCC[N+]1(CCCCCC(=O)[O-])CCCC1)Oc1ncccn1 (stereo not given)
inactive: [1] 63.4% | [2] 46.6% | [3] 98.7% | [5] 69.2% | [6] 93.5% | [7] 73.7% | [8] 32.3% | [9] 32.5% | [10] 29.9%
active: [4] 7.83%

COc1ccc(-c2nc3ccccn3c2-c2nnc(-c3cc(OC)c(OC)c(OC)c3)o2)cc1
inactive: [1] 71% | [2] 69.7% | [3] 77.7% | [4] 77.9% | [5] 49.4% | [6] 80.1% | [7] 48.2% | [8] 88.4% | [9] 92.1% | [10] 37.7%

COC(=O)[C@@H]1[C@H](O)[C@H](C)[C@H](O)[C@@](C)(O)/C=C\C=C(C)C(=O)Nc2c(C)c(OC(C)=O)c3c(c2O)C(=O)C(C)=C2OCOC(=C23)C(C)=C[C@@](C)(O)[C@H](O)[C@@H](C)[C@H]1OC(C)=O
inactive: [1] 108% | [2] 108% | [3] 88.7% | [4] 126% | [5] 110% | [6] 100% | [7] 120% | [8] 111% | [9] 95.6% | [10] 92.1%

Nc1ncn(C2OC(CO)C(O)C2O)c(=O)n1 (stereo not given)
inactive: [1] 44.9% | [2] 17.4% | [7] 19%
active: [3] 0.167% | [4] 4.79% | [5] -21.7% | [6] -2.03% | [8] -7.84% | [9] 0.695% | [10] -1.52%

N=c1c2c(-c3ccccc3)c(-c3ccccc3)n(Cc3ccccc3)c2ncn1CCCO
active: [3] -0.199% | [9] -10.9% | [10] -33.5%
inactive: [1] 36.5% | [2] 40.3% | [4] 35.4% | [5] 26.1% | [6] 13.9% | [7] 17.6% | [8] 28.9%

N=c1nc(N)ncn1-c1ccccc1
inactive: [1] 99.7% | [2] 87.3% | [3] 94.5% | [4] 102% | [5] 101% | [6] 97.9% | [7] 83.8% | [8] 84.9% | [9] 109% | [10] 97.4%

COc1ccc(-c2nnc(-c3c(-c4ccccc4)nc4ncccn34)o2)cc1OC
inactive: [1] 114% | [2] 97.3% | [3] 79% | [4] 111% | [5] 88.8% | [6] 103% | [7] 117% | [8] 96.7% | [9] 93.1% | [10] 81.1%

COc1cccc(C2C3=C(COC3=O)N(CCO)c3cc(OC)ccc32)c1 (stereo not given)
active: [7] -6.88%
inactive: [1] 40.5% | [2] 27% | [3] 50.4% | [4] 51.8% | [5] 31.9% | [6] 36.7% | [8] 15% | [9] 19% | [10] 22.3%

CN(C)CCOc1nc2ccccc2c2c1-c1ccc(Cl)cc1C2=O
active: [1] -1.93% | [3] -33.1% | [4] -16.4% | [6] -13.7% | [8] 2.75% | [9] 1.17% | [10] -6.41%
inactive: [2] 11.3% | [5] 10.1% | [7] 25.2%
